# PPARg SRC-1 ag: PPARgamma-driven SRC-1 recruitment agonism | hit rate 0.41% among 200,000 | activation, % at 8 µM | AID 631 | P37231 | PPARgamma-SRC-1 coactivator recruitment biochemical assay; in the data active = activation above about 19%;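 note: 0% = DMSO and 100% = reference agonist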
# Target sequence (P37231 whole entry, looked up): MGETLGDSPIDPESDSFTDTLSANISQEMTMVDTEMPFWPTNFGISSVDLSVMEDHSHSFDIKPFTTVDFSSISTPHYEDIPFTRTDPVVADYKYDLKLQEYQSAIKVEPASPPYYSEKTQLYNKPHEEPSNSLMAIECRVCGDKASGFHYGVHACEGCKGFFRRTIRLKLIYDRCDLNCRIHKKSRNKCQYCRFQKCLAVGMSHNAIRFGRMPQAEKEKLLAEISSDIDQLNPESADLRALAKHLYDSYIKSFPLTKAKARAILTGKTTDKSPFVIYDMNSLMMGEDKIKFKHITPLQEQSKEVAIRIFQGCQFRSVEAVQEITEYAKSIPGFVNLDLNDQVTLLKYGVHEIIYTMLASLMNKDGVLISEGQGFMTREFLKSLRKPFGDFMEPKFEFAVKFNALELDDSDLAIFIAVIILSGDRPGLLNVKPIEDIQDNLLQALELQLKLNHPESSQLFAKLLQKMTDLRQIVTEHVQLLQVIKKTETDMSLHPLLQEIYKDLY
# SRC3 TRFRET art: TR-FRET artefact, counter-screen to PPARgamma/SRC-3 agonist assay. PPARgamma/SRC-3 format; stronger effect = higher value. TR-FRET ratio at 8 µM. hit rate 0.39% among 99,000. AID 1048; in the data active = TR-FRET ratio above about 2000
# PPARg SRC-2 ag: agonists of SRC-2 recruitment by human PPARgamma; PPARgamma LBD-SRC-2 recruitment, biochemical; P37231; AID 1032; activation, % at 8 µM; hit rate 0.34% among 200,000;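 note: 0% = vehicle and 100% = reference agonist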
# SRC1 TRFRET art: TR-FRET artefact, counter-screen to PPARgamma/SRC-1 agonist assay; hit rate 0.34% among 99,000; TR-FRET ratio at 8 µM; TR-FRET detection artefact counter-screen, emission ratio; stronger effect = higher value; in the data active = TR-FRET ratio above about 2300
# PPARg SRC-3 ag: PPARgamma-driven SRC-3 recruitment agonism. biochemical PPARgamma/SRC-3 coactivator recruitment assay. activation, % at 8 µM. hit rate 0.26% among 200,000; in the data active = activation above about 23%;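 note: 0% = DMSO and 100% = reference agonist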
# SRC2 TRFRET art: TR-FRET artefact, counter-screen to PPARgamma/SRC-2 agonist assay; AID 1049; hit rate 0.4% among 200,000; TR-FRET ratio at 8 µM; stronger effect = higher value; in the data active = TR-FRET ratio above about 2000
# PPARg SRC2 conf: confirmation of agonists of SRC-2 recruitment by human PPARgamma. shares compounds with PPARg SRC-3 ag. biochemical SRC-2 recruitment by PPARgamma. activation, % at 8 µM. AID 1297. hit rate 52% among 790;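 note: 0% = vehicle alone and 100% = reference agonist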
# PPARg SRC1 ag: confirmation of agonists of SRC-1 recruitment by human PPARgamma; activation, % at 8 µM; hit rate 43% among 790; shares compounds with PPARg SRC-3 ag; PPARgamma–SRC-1 coactivator recruitment biochemical assay; AID 1300; in the data active = activation above about 20%;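 note: 0% = vehicle wells and 100% = reference agonist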
# PPARg SRC3 ag: human PPARgamma SRC-3 recruitment agonism, confirmation. biochemical PPARgamma-SRC-3 coactivator recruitment, agonist mode. shares compounds with PPARg SRC-3 ag. hit rate 29% among 790. activation, % at 8 µM; in the data active = activation above about 24%;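 note: 0% = vehicle wells and 100% = reference agonist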
# Active calls of the source: *; / = no result given. Only some compounds are listed: those with a hit (about 0.9% of all), similar ones and a draw of the others. Cut-off read from the data, not from the text of the source, unless noted: active = activation above about 22%; inactive = the rest.
SMILES,PPARg SRC-1 ag,SRC3 TRFRET art,PPARg SRC-2 ag,SRC1 TRFRET art,PPARg SRC-3 ag,SRC2 TRFRET art,PPARg SRC2 conf,PPARg SRC1 ag,PPARg SRC3 ag
Cc1ccnc(NC(=O)CCCOc2cc(=O)n(C)c3ccccc23)c1,-7.3,/,-0.8,/,-4.4,1577,/,/,/
COc1ccc(C2C(C(=O)c3cccs3)=C(O)C(=O)N2c2nncs2)cc1 (stereo not given),27.4*,/,13.3,/,26.2*,1901,23.5*,18.6,14.0
COc1cccc(C2/C(=C(\O)c3ccc(OC)c(OC)c3)C(=O)C(=O)N2c2cc(C)on2)c1 (stereo not given),16.7,/,29.2*,/,27.9*,1910,24.2*,17.5,14.8
O=C(N/N=C/c1ccc([N+](=O)[O-])o1)c1cc(-c2ccc(-c3ccccc3)cc2)nc2ccccc12,6.6,1306,-3.6,1568,-2.7,1407,/,/,/
O=C(NCc1ccccn1)c1cc(-c2ccccc2)nc2ccccc12,-4.3,1462,6.5,1648,-3.4,1426,/,/,/
CCOc1nc(-c2ccccc2)ccc1-c1noc(-c2ccncc2)n1,-3.5,1406,0.3,1933,2.1,1670,/,/,/
Cc1ccc(-c2csc3nnc(SCC(=O)Nc4cccc(C)n4)n23)cc1,20.6*,/,9.6,/,9.8,1744,3.5,5.2,5.3
CCn1c(=O)cc(SCC(=O)Nc2ccc(C)cn2)c2ccccc21,37.8*,3211*,32.4*,2927*,25.0*,2341*,28.5*,17.3,19.3
CCc1cccc(C)c1NC(=S)NCc1cccn1C,0.4,1578,-6.5,1774,0.2,1692,/,/,/
COc1ccc(NC(=O)CSc2c3c(nc4cc(Cl)ccc24)CCCC3)cc1OC,-0.2,1721,2.4,1955,6.1,1586,/,/,/
Cc1ccccc1-c1ccc(C=Nc2c(C)n(C)n(-c3ccccc3)c2=O)o1,24.1*,/,35.3*,/,19.8,2051*,24.0*,19.3,16.6
CC(C)CCNC(=O)NC(=O)CSc1ncccn1,2.2,1463,4.6,2088,4.0,1404,/,/,/
CCOC(=O)CNC(=S)N(Cc1ccccc1)Cc1cccnc1,5.7,1374,4.2,1621,3.1,1495,/,/,/
CCN(CC)CCCN1C(=O)C(O)=C(C(=O)c2cc3ccccc3o2)C1c1ccccn1 (stereo not given),42.9*,/,47.5*,/,61.6*,2586*,40.0*,30.3*,27.0*
CCOC(=O)CSc1nnc(NCC(=O)OC(C)C)c(=O)[nH]1,7.0,/,7.3,/,7.4,1728,/,/,/
CCC(=Nc1ccc(N)cc1)C1=C(O)C(C(=O)OC)C(C)(C)CC1=O (stereo not given),22.9*,/,23.0*,/,38.2*,1785,1.5,4.4,6.3
CC12CCC(C(=O)N(CSC(=S)N/N=C\c3ccccc3O)C1=O)C2(C)C (stereo not given),17.7,/,30.2*,/,42.9*,1953,45.6*,43.5*,24.9*
Cc1cc(C2C(C#N)=C(N)SC(N)=C2C#N)c(C)s1,9.3,/,25.2*,/,15.0,1825,0.2,-4.2,1.6
CSc1nnc(-c2ccccc2SC)o1,21.8*,2050,19.9,2301,14.2,1917,18.6,11.9,7.8
O=c1[nH]c(SCc2ccc(Cl)cc2)nc2ccsc12,6.0,1716,9.5,2154,-0.2,1567,/,/,/
CN(C)c1ccc(N/C=C/C(=O)c2ccco2)cc1,5.0,/,24.0*,/,14.7,1727,10.3,8.8,7.4
Cc1ccc2nc(N3CCN(S(=O)(=O)c4ccc5c(c4)OCCO5)CC3)c(C#N)cc2c1,31.1*,/,21.8*,/,44.9*,3423*,13.6,7.9,5.9
CS(=O)(=O)N1CCC(Oc2ccccc2C(=O)NCCCc2cccnc2)CC1,1.2,1617,-4.8,2073,4.7,1856,/,/,/
Cc1cccc(C)c1NC(=S)NCCSc1ccc(Cl)cc1,3.5,1531,3.8,1885,2.9,1489,/,/,/
COc1cccc(NC(=O)NC(C)C2CC3CCC2C3)c1 (stereo not given),2.3,1597,11.4,1873,7.0,1622,/,/,/
SMILES,PPARg SRC-1 ag,SRC3 TRFRET art,PPARg SRC-2 ag,SRC1 TRFRET art,PPARg SRC-3 ag,SRC2 TRFRET art,PPARg SRC2 conf,PPARg SRC1 ag,PPARg SRC3 ag
CCOC(=O)c1sc(C)c2c1NC1(CCCCC1)NC2=O,3.4,/,1.6,/,2.2,1524,/,/,/
O=C(Nc1nc(-c2ccc(S(=O)(=O)N3CCCC3)cc2)cs1)C1COc2ccccc2O1 (stereo not given),19.8*,/,22.2*,/,32.5*,2533*,34.1*,27.2*,20.0
COc1ccccc1NC(=O)CSc1c2c(nc3ccccc13)CCC2,2.9,1720,-0.7,1829,-0.1,1565,/,/,/
CCN(CC)S(=O)(=O)c1ccc2c(c1)nc(CCC(=O)Nc1ccc(N3CCOCC3)cc1)n2C,6.8,1615,3.3,2123,8.7,1642,/,/,/
C/C(=N\NC(=O)c1ccc(O)cc1)c1ccc2c(c1)Nc1ccccc1S2,17.1,1673,27.1*,1994,14.5,1763,9.7,5.7,7.1
CCc1cc2c(=O)n(-c3ccccc3)c(=S)[nH]c2s1,27.2*,/,37.3*,/,40.6*,2026*,31.4*,25.4*,23.6
O=c1cc(-c2ccc3c(c2)OCO3)oc2ccccc12,33.4*,1634,27.2*,2778*,1.4,2211*,7.4,5.9,3.6
CCn1c(SCC(=O)OC2CCCCC2)nnc1-c1ccncc1,3.1,/,29.4*,/,13.2,2048*,-2.3,-2.9,-2.1
Cc1ccc(C(=O)c2no[n+]([O-])c2C(=O)c2ccc(C)cc2)cc1,1.7,1626,-1.1,1831,2.5,1539,/,/,/
Cc1cccc2cc(CN(Cc3ccc(F)cc3)Cc3nnnn3C3CCCC3)c(=O)[nH]c12,9.8,/,111.9*,/,61.6*,4917*,1.4,0.6,1.4
CCOC(=O)c1[nH]c2cc(OC)c(OC)cc2c1N,13.2,/,25.5*,/,21.4,1702,18.4,16.2,9.6
CCOC(=O)C1=C(C)N(C)C(=S)NC1c1cc(OC)ccc1OC (stereo not given),-3.7,1530,-3.7,1932,-3.9,1480,/,/,/
CCO[C@H]1OC(C(=O)NC2CC2)=C[C@@H](c2csc3ccccc23)[C@@H]1CCCO,-4.8,1639,7.5,1821,1.7,1465,/,/,/
CSc1oc(-c2ccccc2)nc1C(N)=O,17.9,/,18.8,/,30.2*,1911,27.3*,18.5,17.3
COc1cc(-c2nc3ccccn3c2/N=C/c2ccc(F)cc2)ccc1O,9.6,1737,1.3,2014,3.0,1636,/,/,/
CC(C)N1CCC(N2CCN(Cc3ccc(-c4ccc(Cl)cc4)o3)CC2CCO)CC1 (stereo not given),11.2,1348,-11.4,1432,-4.9,1417,/,/,/
CC1=Nc2nc(N3CCCCC3)c(C#N)c3c4c(nc(c23)N1)N(c1ccc(C(C)C)cc1)C(=O)C4,4.8,1694,-1.4,1635,-3.4,1519,/,/,/
